# Data from ChEMBL document CHEMBL3433997, “St. Jude Leishmania screening dataset” (2016).
# Legend:
# Format in all cases: functional
# [1] = target: Solute carrier family 2, facilitated glucose transporter member 1 (Homo sapiens) (UniProt P11166); assay: ST_JUDE_LEISH: Cytotoxicity at 2uM final concentration against transgenic Leishmania Mexicana promastigotes LmGLUT1 that are glucose transport deficient and complemented with the human glucose transporter GLUT1. Activity is measured by DNA content using SYBR green in vitro
# Sequence of Solute carrier family 2, facilitated glucose transporter member 1 (Homo sapiens) (P11166 whole entry): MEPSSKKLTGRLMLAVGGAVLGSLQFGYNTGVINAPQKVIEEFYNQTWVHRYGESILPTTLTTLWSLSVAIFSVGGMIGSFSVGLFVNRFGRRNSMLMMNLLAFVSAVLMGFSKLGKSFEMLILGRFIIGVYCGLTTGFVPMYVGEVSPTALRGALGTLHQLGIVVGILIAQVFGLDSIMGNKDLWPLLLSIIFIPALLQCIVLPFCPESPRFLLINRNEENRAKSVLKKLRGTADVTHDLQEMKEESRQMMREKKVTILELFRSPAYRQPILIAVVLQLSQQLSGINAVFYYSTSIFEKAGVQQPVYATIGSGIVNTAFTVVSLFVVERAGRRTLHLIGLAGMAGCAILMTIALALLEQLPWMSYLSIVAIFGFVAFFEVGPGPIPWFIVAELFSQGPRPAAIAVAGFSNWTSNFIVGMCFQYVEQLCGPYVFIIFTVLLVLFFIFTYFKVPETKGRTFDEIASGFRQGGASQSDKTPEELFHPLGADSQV
# [2] = target: Hexose transporter 1 (Plasmodium falciparum) (UniProt O97467); assay: ST_JUDE_LEISH: Cytotoxicity at 2uM final concentration against transgenic Leishmania Mexicana promastigotes LmPfHT that are glucose transport deficient and complemented with the Plasmodium falciparum hexose transporter. Activity is measured by DNA content using SYBR green in vitro
# [3] = target: Glucose transporter (Leishmania mexicana) (UniProt O61059); assay: ST_JUDE_LEISH: Cytotoxicity at 2uM final concentration against transgenic Leishmania Mexicana promastigotes LmGT2 that are glucose transport deficient and complemented with the L. Mexicana glucose transporter 2. Activity is measured by DNA content using SYBR green in vitro
SMILES,inhibition [1],inhibition [2],inhibition [3]
Cc1nc(Nc2ccncc2)cc(-c2ccncc2)n1,0.59%,4.18%,2.92%
N#Cc1ccc(N/C(=N\c2ccc(-c3ccccc3)cc2)NCc2cccnc2)c(O)c1,6.14%,1.66%,5.44%
N=C(NCCCCCCCCNC(=N)Nc1ccc(Cl)cc1)Nc1ccc(Cl)cc1,5.92%,0.99%,8.78%
CCCC(CCC)n1ccc2c3c(N)nc(N)nc3ccc21,59.8%,70.1%,44.5%
COc1ccc2nccc([C@@H](O)CN3CCC(NC(=O)C(=Cc4ccc(C#N)cc4)c4ccc(-c5ccccc5)cc4)CC3)c2c1,1.28%,0.19%,-0.89%
CCCCCCN1CCN(Cc2cccc(NC(=O)c3ccc(Cl)c(Cl)c3)c2)CC1,5.8%,6.59%,4.85%
Cc1ccc(NC(=O)c2ccc3ncccc3c2)cc1OC1CCN(CCC(C)C)C1 (centres undefined),2.61%,3.22%,3.54%
O=C(O)c1ccc(OCOCOc2ccc(C(=O)O)c(O)c2)cc1O,5.67%,5.54%,3.43%
O=C(Nc1ccccc1Cl)c1cc2ccccc2cc1O,-2.32%,-1.17%,-0.43%
Cc1nnsc1C(=O)Nc1cccc(-c2cccc(-c3nc4cccc(C)c4[nH]3)c2)c1,-0.36%,-1.04%,-5.1%
CNC(=O)c1cnc(Nc2ccc(N3CCN(C)CC3)cc2)nc1Nc1ccccc1OC,4.96%,4.09%,3.41%
COc1ccc(CN(C)CCCCc2ccc(NC(=O)COc3cccc4sc5ccccc5c(=O)c34)cc2)cc1OC,1.62%,-3.06%,0.59%
CCN(CC)CCOc1c(Cl)cc(Cl)cc1CNCCCNc1cc(=O)c2ccccc2[nH]1,0.34%,1.03%,4.06%
CCC1(c2ccccc2)N=C(N)N(CCCc2ccccc2)C1=O (centres undefined),2.53%,1.89%,0.85%
Clc1ccc2c(Cl)c(CNCCCNc3nc4ccccc4[nH]3)[nH]c2c1,0.17%,0.94%,1.14%
Oc1ccccc1CN1CCN(C(c2ccccc2)c2ccccc2)CC1,3.02%,6.5%,-0.06%
Fc1ccc(-c2cc3ncnc(N4CCN(CCN5CCCC5)CC4)c3s2)cc1,14.6%,12.9%,11.1%
O=C(c1cncc(-c2ccccc2)c1)N(Cc1cncn1Cc1ccccc1F)CC1CC1,0.88%,0.96%,-0.58%
COCCN1CCC(N(Cc2ccc(-c3ccc(OC(F)(F)F)cc3)cc2)C(=O)Cn2c(CCc3cccc(F)c3F)cc(=O)c3ccccc32)CC1,4.31%,4.88%,4.4%
CC(C)CNCc1cccc(-c2ccc(CNc3ccc4ncccc4c3)cc2)c1,1.45%,1.19%,-0.62%
Clc1ccc2c(NN=Cc3cccnc3)ccnc2c1,6.14%,0.59%,5.48%
O=C(N[C@H]1CCN(Cc2ccc(OCCCN3CCCCC3)cc2)C1)c1ccc(Oc2ccccc2)cc1,72.1%,19.9%,13.7%
Cc1cccc2nc(-c3ccc(-c4ccc(CN5CCC(C(N)=O)CC5)cc4)s3)[nH]c12,10.9%,9.37%,8.95%
COc1cc(C2=NN(S(=O)(=O)c3c(Cl)cc(Cl)cc3Cl)CCCC2)ccc1Cl,2.1%,2.71%,4.36%
COc1ccc(-c2cccc(NC(=O)c3cccc(C#N)c3)c2)cc1CN1CCCN(C)CC1,1.45%,1.13%,5.93%

SMILES,inhibition [1],inhibition [2],inhibition [3]
O=C(Nc1cccc(-c2csc(-c3nc4ccccc4[nH]3)c2)c1)c1ccoc1,3.4%,3.05%,1.11%
O=C(N[C@@H](Cc1ccccc1)[C@H](O)CNCCC(F)(F)F)c1cccc(OCC2CC2)c1,-0.59%,-0.22%,0.56%
O=C1CCCN1CCCNCc1ccc(-c2cccc(-c3nc4cc(F)ccc4[nH]3)c2)cc1,-2.56%,-0.8%,-2.7%
Fc1ccc(CNc2nc(-c3ccc(F)c(C(F)(F)F)c3)n(-c3cccc(C(F)(F)F)c3)n2)cc1,4.39%,5.8%,3.42%
CCN(CC)CCn1c(=N)n(CC(=O)c2ccc(-c3ccccc3)cc2)c2ccccc21,0.58%,1.91%,2.35%
CCCCNC[C@@H](O)[C@H](Cc1ccccc1)NC(=O)c1cc(NCC)cc(N2CCCCS2(=O)=O)c1,4.19%,2.9%,3.45%
Cc1cccc2nc(-c3cccc(-c4cccc(CNCc5cccc(N)c5)c4)c3)[nH]c12,1.24%,2.66%,1.47%
O=C(Nc1ccc(F)cc1)c1nc2ccccc2nc1Cl,4.1%,3.68%,4.22%
CCc1cn2c3c(cc(C(=O)N[C@@H](Cc4cccc(F)c4)[C@H](O)CNC4CCCCC4)cc13)N(C)S(=O)(=O)CC2,-0.36%,-1.06%,-0.81%
CCOc1ccc2c(=NN=Cc3cccc(OC)c3)cc(C)[nH]c2c1,-0.74%,-0.19%,-0.12%
CC(C)N1CCCN(C(=O)C2CCN(c3ccc(C(=O)N4CCCC4)cn3)CC2)CC1,5.32%,4.11%,4.51%
CN1CCCC(CN2CCN(Cc3ccc(-c4ccc(-c5nc6cc(F)ccc6[nH]5)s4)cc3)CC2)C1 (centres undefined),5.94%,5.97%,4.47%
C#CCN(Cc1cc2c(=O)[nH]c(N)nc2cc1C)c1ccc(C(=O)N[C@@H](CCC(=O)O)C(=O)O)cc1,6.81%,0.4%,8.07%
Cc1ccc(CNC(=O)[C@H](Cc2ccccc2)Nc2cc(C)nc(Nc3ccccc3)n2)cc1,7.2%,6.84%,4.59%
Cc1cnc(NCC2CCCCC2)nc1N[C@@H](CC(C)C)C(=O)Nc1ccccc1,2.17%,1.5%,0.65%
CO/C(=C\C=C\c1cc2cc(Cl)c(Cl)cc2[nH]1)C(=O)NCCCN1CCN(c2cccc(OCC(=O)Nc3cccc(C(=O)c4ccccc4)c3)c2)CC1,4.84%,2.82%,2.69%
COc1ccc(-c2ccc(CNC(=O)c3cccc(C#N)c3)c(F)c2)cc1CN1CCCN(C)CC1,0.77%,-4.93%,0.55%
Cc1cccc2c(C(=O)NC3CCN(Cc4ccccc4)CC3)cc(-c3cccnc3)nc12,1.6%,1.08%,-0.31%
COc1cc2nc(N3CCN(c4nc(N)c5cc(OC)c(OC)cc5n4)CC3)nc(N)c2cc1OC,5.24%,4.56%,4.05%
Cc1noc(=O)c2ccc(NC(=O)C(O)(CSc3ccccc3)CC(C)C)cc12 (centres undefined),6.92%,4.78%,3.58%
Cc1ccc(CCC(C)NCC(O)c2cccc(Cl)c2)cc1 (centres undefined),12.8%,13.1%,11.1%
CC(C)(C)c1ccc(-c2nnc(N)nc2N)cc1,1.1%,0.43%,0.09%
CCCCCC(C)C(C)c1cc(O)c2c(c1)OC(C)(C)CC2(O)c1ccnn1C (centres undefined),3.29%,3.23%,3.24%
C=C[C@]1(C)C[C@@H](OC(=O)NC(=O)CCCS(=O)(=O)c2nnc(C)s2)[C@]2(C)[C@H](C)CC[C@]3(CCC(=O)[C@H]32)[C@@H](C)[C@@H]1O,11.1%,11.3%,6.8%
Cc1ccc(F)c(OC2CCN(c3ccc(C(=O)NC4CC4)cn3)CC2)c1,0.56%,1.76%,-3.52%

SMILES,inhibition [1],inhibition [2],inhibition [3]
COc1ccc2[nH]ccc(=NN=Cc3ccc(Cl)cc3)c2c1,1.86%,3.19%,0.32%
Cn1c(=O)c2cc(C(=O)NCCCN3CCCCCC3)sc2c2ccccc21,2.89%,4.91%,5.05%
Cc1cc2c(NC(=O)NC3CCN(CCc4ccccc4Cl)CC3)cccc2cn1,2.51%,1.74%,1.68%
COc1ccc(CCNCCCCCCNCCc2ccccc2Cl)cc1OC,1.25%,0.29%,1.91%
COc1ccc2nccc(NCC3(O)CCC(NCc4cc5c(cn4)OCCO5)CC3)c2n1 (centres undefined),-1.99%,-1.9%,-2.58%
Oc1cccc(-c2nc(-c3ccccc3)c(-c3ccc(Oc4ccc(-c5[nH]c(-c6cccc(O)c6)nc5-c5ccccc5)cc4)cc3)[nH]2)c1,1.24%,2.89%,1.33%
CC[C@H]1CN(Cc2ccco2)CC[C@H]1CCCc1ccnc2ccc(O)cc12,4.7%,4.86%,4.42%
CCCCCn1c(Sc2ccc(C#N)c([N+](=O)[O-])c2)nnc1-c1ccc(Cl)cc1,4.31%,4.27%,0.12%
CCCC(CNCc1ccccc1)CNc1cc(=O)c2ccccc2[nH]1 (centres undefined),-0.08%,-3.44%,-0.73%
CC1(C)N=C(N)N=C(N)N1O,-0.13%,1.38%,0.94%
c1cc(CNCCN2CCNCC2)cc(-c2cccc(-c3nc4ccccc4[nH]3)c2)c1,1.08%,1.4%,0.14%
Cc1cc(F)ccc1Nc1nc(N(C)c2ccccc2)c2cc(OCCCN(C)C)ccc2n1,2.53%,3.15%,4.25%
CN(CCN)Cc1ccc(-c2ccc(-c3nc4cc(F)ccc4[nH]3)s2)cc1,-0.54%,0.42%,-1.71%
CC(=O)N[C@H](C(=O)Nc1ccc(-c2ccc(-c3nc4cc(C(F)(F)F)ccc4[nH]3)cc2)cc1)C(C)C,4.54%,3.08%,0.17%
CC1CN(Cc2cccc(F)c2)CCN1c1ccc(NC(=O)c2ccc(F)cc2)cc1 (centres undefined),2.15%,1.55%,8.54%
CCc1nonc1NC(=O)c1oc2c(C)c(C)ccc2c1C,7.09%,5.3%,7.88%
CCc1ccc(NC(=O)c2ccc(CN3CCCN(Cc4cccs4)CC3)cc2)cc1,13.8%,12.6%,14.9%
Cc1c[nH]c(-c2cccc(C(=O)NC3CCC(CCN4CCc5ccc(C#N)cc5CC4)CC3)c2)n1 (centres undefined),2.16%,1.04%,1.55%
c1ccc(-c2ccc(-c3csc(Nc4ccncc4)n3)cc2)cc1,0.44%,1.9%,1.13%
CCCCN1CCCN(Cc2cccc(NC(=O)c3ccc(-c4ccccc4)cc3)c2)CC1,1.16%,-2.15%,-1.31%
C=C1N(C)c2cc([N+](=O)[O-])c(N)cc2C1(C)C,0.68%,-0.1%,-1.11%
O=C(NCCCN1CCCC1=O)c1cnc(N2CCC(Oc3ccccc3)CC2)c(Cl)c1,0.56%,3.58%,0.19%
Cc1ccc(/C=C/C(=O)NCCCCCN2CCCN(C(=O)Nc3ccc(Cl)c(Cl)c3)CC2)cc1,1.97%,2.34%,4.4%
